Usually AC50 stands for the midpoint of the concentration-response curve, whichever way the signal moves.

Experimental findings from PubChem BioAssay (EPA / NIEHS) are described below.

Each structure is given as a SMILES string. “And” between values parts separate entries of the source, which are not always exact repeats. Identical values can stand only once. The source made the active and inactive calls. Rule for the calls: active = hit-call score of the fitted dose curve at least 0.9, where 1 is the maximum; inactive = score below 0.9.

The nature of test [1]: BSK_CASM3C_SRB: Viability Assessment in the BioMAP Diversity Plus: CASM3C Assay (AID 2283050).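 Note: total protein by SRB staining as cytotoxicity measure in parallel cultures; cells exposed to compound for 24 h.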 The following applies: primary human coronary artery smooth muscle cells.
Read-out in test [2]: Tissue Factor, F3 (gene 2152)
The test is described as follows: BSK_CASM3C_TissueFactor: BioMAP Diversity Plus: CASM3C Assay for Tissue Factor Biomarker Activity (AID 2283052).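 Note: cell surface tissue factor protein level read by ELISA.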 The following applies: primary human coronary artery smooth muscle cells; actives raise or lower the signal.

Read-out in test [3]: Interferon-gamma inducible Protein 10 (IP10), CXCL10 (gene 3627)
Nature of the test: BSK_hDFCGF_IP10: BioMAP Diversity Plus: hDFCGF Assay for Interferon-gamma inducible Protein 10 (IP10) Biomarker Activity (AID 2283053). Particulars: primary human foreskin fibroblasts; actives raise or lower the signal. The gist of the method: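 ELISA quantification of IP-10 after a 24 h chemical exposure of human dermal foreskin fibroblast primary cultures. Both increases and decreases versus DMSO fitted.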

Read-out in test [4]: Urokinase-type plasminogen activator receptor (uPAR), PLAUR (gene 5329)
Nature of the test: BSK_CASM3C_uPAR: BioMAP Diversity Plus: CASM3C Assay for Urokinase-type plasminogen activator receptor (uPAR) Biomarker Activity (AID 2283054).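 Note: cell-surface uPAR protein level quantified by ELISA.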 The following applies: primary human coronary artery smooth muscle cells; actives raise or lower the signal.

Read-out in test [5]: Vascular cell adhesion molecule 1 (VCAM1), VCAM1 (gene 7412)
The test is described as follows: BSK_CASM3C_VCAM1: BioMAP Diversity Plus: CASM3C Assay for Vascular cell adhesion molecule 1 (VCAM1) Biomarker Activity (AID 2283055).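 Note: VCAM-1 protein level quantified by ELISA on the cells.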 The following applies: primary human coronary artery smooth muscle cells; actives raise or lower the signal.

Read-out in test [6]: Epidermal growth factor receptor (EGFR), EGFR (gene 1956)
Nature of the test: BSK_hDFCGF_EGFR: BioMAP Diversity Plus: hDFCGF Assay for Epidermal growth factor receptor (EGFR) Biomarker Activity (AID 2283057). The following applies: primary human foreskin fibroblasts; actives raise or lower the signal. The gist of the method:
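EGFR levels by ELISA in human dermal fibroblast cultures, 24 h post-treatment, fitted bidirectionally versus DMSO. Parallel wells stained with sulforhodamine B to detect overt cytotoxicity.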

Read-out in test [7]: Interleukin-8 (IL8), CXCL8 (gene 3576)
The test is described as follows: BSK_hDFCGF_IL8: BioMAP Diversity Plus: hDFCGF Assay for Interleukin-8 (IL8) Biomarker Activity (AID 2283058). Particulars: primary human foreskin fibroblasts; actives raise or lower the signal. Summed up:
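IL-8 levels read by ELISA at 24 hours after dosing human skin fibroblast cultures. Parallel SRB staining assessed overt cytotoxicity, and gain or loss of signal was fitted against DMSO control.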

Test [8] in a line: BSK_hDFCGF_Proliferation: Cell Proliferation Assessment in the BioMAP Diversity Plus: hDFCGF Assay (AID 2283059).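 Note: curves fitted for both rise and fall of signal versus DMSO baseline.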 Particulars: primary human foreskin fibroblasts. Summed up: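 This proliferation readout used SRB total-protein staining of human foreskin fibroblasts […], normalized to DMSO with bidirectional curve fitting.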
Test [9] can be described thus: BSK_hDFCGF_SRB: Viability Assessment in the BioMAP Diversity Plus: hDFCGF Assay (AID 2283061).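 Note: cells exposed to compound for 24 h before the read.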 The following applies: primary human foreskin fibroblasts. The gist of the method: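 Viability was read as total protein: after 10% TCA fixation, wells were stained with 0.1% sulforhodamine B and read at 560 nm. Primary human foreskin fibroblasts were dosed for 24 h, with bidirectional fitting versus DMSO.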

Read-out in test [10]: TIMP metallopeptidase inhibitor 1 (TIMP1), TIMP1 (gene 7076)
Nature of the test: BSK_hDFCGF_TIMP1: BioMAP Diversity Plus: hDFCGF Assay for TIMP metallopeptidase inhibitor 1 (TIMP1) Biomarker Activity (AID 2283062). Particulars: primary human foreskin fibroblasts; actives raise or lower the signal. The gist of the method: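 TIMP-1 measured by ELISA 24 h after chemical dosing of primary human skin fibroblasts, with gain or loss fitted relative to DMSO. Parallel SRB staining (560 nm) monitored overt cytotoxicity.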

Read-out in test [11]: Monokine induced gamma interferon (MIG), CXCL9 (gene 4283)
Nature of the test: BSK_hDFCGF_MIG: BioMAP Diversity Plus: hDFCGF Assay for Monokine induced gamma interferon (MIG) Biomarker Activity (AID 2283063). Particulars: primary human foreskin fibroblasts; actives raise or lower the signal. The gist of the method: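 Human primary foreskin fibroblasts in the hDFCGF system, exposed to test chemical for 24 h; MIG measured by ELISA. Bidirectional curve fitting against DMSO negative control as activity baseline.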

Read-out in test [12]: Matrix Metallopeptidase 1 (MMP1), MMP1 (gene 4312)
Nature of the test: BSK_hDFCGF_MMP1: BioMAP Diversity Plus: hDFCGF Assay for Matrix Metallopeptidase 1 (MMP1) Biomarker Activity (AID 2283064). The following applies: primary human foreskin fibroblasts; actives raise or lower the signal. The gist of the method:
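ELISA read-out of MMP1 from human foreskin fibroblasts (primary skin cells), 24 h post-dose. Gain or loss of signal was fitted bidirectionally versus DMSO negative control; cytotoxicity was checked by SRB in parallel cultures.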

Read-out in test [13]: Vascular cell adhesion molecule 1 (VCAM1), VCAM1 (gene 7412)
The test is described as follows: BSK_hDFCGF_VCAM1: BioMAP Diversity Plus: hDFCGF Assay for Vascular cell adhesion molecule 1 (VCAM1) Biomarker Activity (AID 2283065).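 For AC50: VCAM-1 protein level quantified by ELISA after 24 h chemical exposure.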 Particulars: primary human foreskin fibroblasts; actives raise or lower the signal. The gist of the method: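 ELISA readout of VCAM-1 on human dermal fibroblast primary cultures, 24 h after chemical exposure. Gain or loss of signal fitted in both directions against DMSO baseline.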

Read-out in test [14]: Plasminogen activator inhibitor-1 (PAI1), SERPINE1 (gene 5054)
Nature of the test: BSK_hDFCGF_PAI1: BioMAP Diversity Plus: hDFCGF Assay for Plasminogen activator inhibitor-1 (PAI1) Biomarker Activity (AID 2283066). Particulars: primary human foreskin fibroblasts; actives raise or lower the signal. The gist of the method: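 PAI-1 levels in human dermal foreskin fibroblasts were quantified by ELISA 24 h after dosing, with gain or loss analysed against DMSO. Overt cytotoxicity was checked by sulforhodamine B total-protein staining in parallel cultures.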

Read-out in test [15]: Intercellular Adhesion Molecule 1 (ICAM1), ICAM1 (gene 3383)
Nature of the test: BSK_KF3CT_ICAM1: BioMAP Diversity Plus: KF3CT Assay for Intercellular Adhesion Molecule 1 (ICAM1) Biomarker Activity (AID 2283067). Particulars: primary human keratinocytes with fibroblasts; actives raise or lower the signal. The gist of the method:
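Cell-surface ICAM-1 was measured by ELISA 24 h after dosing primary human skin keratinocytes co-cultured with fibroblasts. Parallel SRB staining tracked overt cytotoxicity. Gain or loss of signal was fitted relative to DMSO.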

Read-out in test [16]: Interferon-gamma inducible Protein 10 (IP10), CXCL10 (gene 3627)
Nature of the test: BSK_KF3CT_IP10: BioMAP Diversity Plus: KF3CT Assay for Interferon-gamma inducible Protein 10 (IP10) Biomarker Activity (AID 2283068). The following applies: primary human keratinocytes with fibroblasts; actives raise or lower the signal. Summed up: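 Signal is secreted/surface IP-10 by ELISA in a human primary skin co-culture of keratinocytes and foreskin fibroblasts, taken 24 h post-dosing; DMSO served as negative control.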

The nature of test [17]: BSK_KF3CT_SRB: Viability Assessment in the BioMAP Diversity Plus: KF3CT Assay (AID 2283069).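 Note: read 24 h after compound addition.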 The following applies: primary human keratinocytes with fibroblasts. Summed up:
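SRB read-out at 560 nm (0.1% stain, TCA-fixed cells) gauges overt cytotoxicity in a human skin keratinocyte–fibroblast co-culture 24 h post-dosing. Signal change was fitted bidirectionally relative to DMSO control.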

Read-out in test [18]: TIMP metallopeptidase inhibitor 2 (TIMP2), TIMP2 (gene 7077)
The test is described as follows: BSK_KF3CT_TIMP2: BioMAP Diversity Plus: KF3CT Assay for TIMP metallopeptidase inhibitor 2 (TIMP2) Biomarker Activity (AID 2283071). The following applies: primary human keratinocytes with fibroblasts; actives raise or lower the signal. The gist of the method:
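TIMP-2 measured by ELISA at 24 h in human keratinocyte/fibroblast primary co-cultures exposed to chemicals. Both increases and decreases were fitted against DMSO. Parallel cultures were stained with SRB for total protein as an overt-cytotoxicity check.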

Read-out in test [19]: urokinase plasminogen activator (uPA), PLAU (gene 5328)
The test is described as follows: BSK_KF3CT_uPA: BioMAP Diversity Plus: KF3CT Assay for urokinase plasminogen activator (uPA) Biomarker Activity (AID 2283075). Particulars: primary human keratinocytes with fibroblasts; actives raise or lower the signal. The gist of the method:
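Skin co-culture (keratinocytes + foreskin fibroblasts), human primary; 24 h post-dose; uPA by ELISA; gain/loss fit vs DMSO baseline.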

Read-out in a further test: CD40, CD40 (gene 958)
The test is described as follows: BSK_LPS_CD40: BioMAP Diversity Plus: LPS Assay for CD40 Biomarker Activity (AID 2283076). Particulars: primary human HUVEC with PBMC; actives raise or lower the signal. Summed up:
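In the LPS system of human endothelial cells with peripheral blood mononuclear cells, CD40 levels were read by ELISA 24 h post-treatment. Signal changes in either direction were fitted against the DMSO baseline, with parallel SRB protein staining.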

`O=C(O)CCCc1ccc(N(CCCl)CCCl)cc1`: the AC50 in test [1] was 24.8 µM (active) and 20 µM (active); in test [2], 15.2 µM (active) and 5.57 µM (active); in test [4], 30.6 µM (active) and 20 µM (active); in test [5], 17 µM (active) and 20 µM (active); in test [8], 6.32 µM (active) and 5.54 µM (active); in test [15] it was 20 µM (active). The AC50 in [16] is 31.9 µM (active) and 36.2 µM (active); in test [18], 30.6 µM (active) and 32.6 µM (active); with CD40, CD40 (gene 958) it was 20 µM (active). For the same compound, the result in [3], in [6], in test [7], in [9], in [10] and in [11] was inactive. Besides, the outcome in test [12], in test [13], in [14], in [17] and in test [19] was inactive.
Take `O=C1C(Cl)=C(Cl)C(=O)C(Cl)=C1Cl`: the AC50 was 20 µM (active) in [1]; 6.19 µM (active) in [2]; 20 µM (active) in test [3]; 20 µM (active) in [4]; 15.3 µM (active) in test [5]; 28.8 µM (active) in test [7]. The AC50 in test [8] was 1.63 µM (active); in test [9] it was 6.62 µM (active); in [10], 12.5 µM (active); in test [11], 31.4 µM (active); in test [12] it was 26.8 µM (active); in [13], 11.1 µM (active). In addition, the AC50 in test [14] is 27.1 µM (active); in test [15] it was 20 µM (active); in test [16] it was 23.7 µM (active); in test [18], 12.1 µM (active); in [19], 28.5 µM (active); with CD40, CD40 (gene 958) it was 15.1 µM (active). The outcome in [6] and in test [17] was inactive.
On to `CC(C)(C)C(O)C(Oc1ccc(-c2ccccc2)cc1)n1cncn1` (stereo not given), for which the half-maximal activity concentration (AC50) in [1] is 30.5 µM (active); in [2], 14.4 µM (active); in test [4], 29 µM (active); in test [5], 30.9 µM (active); in [18], 20 µM (active). Moreover, the outcome in test [3], in test [6], in [7], in [8], in [9] and in [10] was inactive. In addition, the outcome in test [11], in test [12], in test [13], in [14], in test [15] and in test [16] was inactive. Besides, the outcome in test [17] is “inactive”; in test [19], “inactive”; with CD40, CD40 (gene 958), “inactive”.
